Activity calls are given as the source filed them. The calls were made as follows: active = hit-call score of the fitted dose curve at least 0.9, where 1 is the maximum; inactive = score below 0.9.
test: ATG_TA_CIS: Attagene CIS-FACTORIAL HepG2 Assay for human TA Basal Promoter (AID 2282964); conditions: HepG2 Attagene CIS-factorial TA basal promoter reporter; actives raise or lower the signal
Procedure: ATG_CIS is a cell-based, multiplexed-readout assay that uses HepG2, a human liver cell line, with measurements taken at 24 hours after chemical dosing in a 24-well plate.ATG_TA_CIS is one of 52 assay component(s) measured or calculated from the ATG_CIS assay. It is designed to make measurements of mRNA induction, a form of inducible reporter, as detected with fluorescence intensity signals by Reverse transcription polymerase chain reaction (RT-PCR) and Capillary electrophoresis technology.Data from the assay component ATG_TA_CIS was analyzed into 1 assay endpoint. This assay endpoint, ATG_TA_CIS, was analyzed with bidirectional fitting relative to DMSO as the negative control and baseline of activity. Using a type of inducible reporter, measures of mRNA for gain or loss-of-signal activity can be used to understand the background control at the transcription factor-level as they relate to the gene . Furthermore, this assay endpoint can be referred to as a secondary readout, because this assay has produced multiple assay endpoints where this one serves a background control function. To generalize the intended target to other relatable targets, this assay endpoint is annotated to the background measurement intended target family, where the subfamily is internal marker.
Human liver HepG2 cells are transiently transfected with multiple reporter transcription units (MRTUs) in 6-well plates using FuGene 6 reagent (Roche; 3 ml FuGene/1 mg DNA). The MRTU constructs are regulated by a cis-regulating element (promoter). […] A major difference between the CIS and TRANS system is that in CIS activities of endogenous TFs are measured, whereas the TRANS assay evaluates changes in activities of exogenous, chimeric NR-Gal4 proteins. […] At the end of 24 hour incubation, total RNA was isolated using TriZol reagent (Invitrogen). The isolated RNA is then reverse-transcribed using oligo(dT) primer and Mo-MLV reverse transcriptase (Invitrogen) with DNAse I (Ambion) treatment for 30 min. The one-tenth of the produced cDNA was amplified by PCR using Taq DNA polymerase (Invitrogen) and two reporter sequence-specific primers. The PCR products were fluorescently labeled by primer extension with 6-arboxyfluorescein (6-FAM) 5'-labeled reporter sequence-specific primer (2 min at 95 C, 20 s at 68 C and 10 min at 72 C) and these products were digested with 5U of HpaI (New England Biolabs) for 2h at 37 C. The fragments were purified using Qiaquick PCR columns (Qiagen), analyzed on an ABI 3130xL genetic analyzer (Applied Biosystems) with peak positions identified by using a set of X-rhodamine (ROX)-labeled MapMarker1000 molecular weight standards (BioVentures). The raw capillary electrophoresis data was processed using Attagraph software (Attagene).

outcome, inactive:
CC[Si](OC(C)=O)(OC(C)=O)OC(C)=O
COc1cc(C(C)(C)C)c(O)c(C(C)(C)C)c1
OC1OC[C@@H](O)[C@H](O)[C@H]1O (stereo not given in full)
CCCCCCCCCCCCN
CC(=O)C=CC1=C(C)CCCC1(C)C
CC1CCC(C(C)CS)CC1S (stereo not given)
Cc1ccc(C=O)cc1
CCC(=O)OCCC(C)CCC=C(C)C (stereo not given)
O=C1c2ccccc2C(=O)N1SC1CCCCC1
O=C[C@@H](O)[C@H](O)[C@H](O)CO
CN1[C@@H]2CC(OC(=O)[C@H](CO)c3ccccc3)C[C@H]1[C@@H]1O[C@@H]12 (stereo not given in full)
CCC(C(=O)NC(N)=O)c1ccccc1 (stereo not given)
Clc1ccc(Cl)c(Cl)c1Cl
CCCCCCCCCCCCCC(=O)O
CC1COc2ccccc2N1C(=O)C(Cl)Cl (stereo not given)
CCCCCCCCCCCCCCCCCC(=O)OCC(CC)CCCC (stereo not given)
COC(=O)c1ccc(C)cc1
Cc1ccc(Nc2ccc(O)c3c2C(=O)c2ccccc2C3=O)cc1
CNCCCC12CCC(c3ccccc31)c1ccccc12
CCCCCCCCCC=O
C=C(C)C(=O)O
CC(C)=CCCC(C)=CCCC(C)=CCO
O=C1O[C@@H]2[C@@H](O)[C@H](O)O[C@@H]2[C@H]1O
CCCCC(CC)COC(=O)/C=C\C(=O)OCC(CC)CCCC (stereo not given)
O=C(O)C[C@H](O)C[C@H](O)/C=C/c1c(C2CC2)nc2ccccc2c1-c1ccc(F)cc1
CC(C)(Oc1ccc(CCNC(=O)c2ccc(Cl)cc2)cc1)C(=O)O
CNC(=O)Oc1ccc2c(c1)[C@]1(C)CCN(C)[C@@H]1N2C
Cc1cccc(C)c1[N+](=O)[O-]
O=C1CCc2ccccc2O1
O=C(O)c1ccc([N+](=O)[O-])cc1
C=C(C)[C@@H]1CCC2=CC(=O)C[C@@H](C)[C@]2(C)C1
COC(=O)Cc1cccc2ccccc12
CC(C)[C@H]1CC[C@@H](C)CC1=O
OCCN1CCNCC1
CCc1ccc(C=O)cc1
O=C1CCCCCCCCCCCCCCO1
COc1nc(C)nc(N)n1
COC(C)CCO (stereo not given)
CN(CCOc1ccc(CC2SC(=O)NC2=O)cc1)c1ccccn1 (stereo not given)
O=C(O)CN(CCN(CC(=O)O)CC(=O)O)CCN(CC(=O)O)CC(=O)O
